Experimental data published in PubChem BioAssay (NCATS).
Inconclusive results are not listed. The source made the active and inactive calls. Unless noted, calls follow the shape of the dose curve; as a rule, active = well fitted curve in the direction sought with a large enough effect; inconclusive = small, poorly fitted or top-dose-only effect, or another doubt; inactive = no such curve, though single readings can be large; an effect the other way counts as inactive or inconclusive.

Columns and labels:
[1] = molecular target: ATP-dependent 6-phosphofructokinase (Trypanosoma brucei brucei) (UniProt O15648); assay: qHTS Assay to Find Inhibitors of T. brucei phosphofructokinase: hit validation (AID 492961);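 also: luminescence reports ADP formed as PFK phosphorylates fructose-6-phosphate with ATP; series mostly up to about 51 µM; % is scaled to controls: 0 for no effect and ±100 for the full control effect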
Chain of ATP-dependent 6-phosphofructokinase (Trypanosoma brucei brucei) (O15648 whole entry, looked up): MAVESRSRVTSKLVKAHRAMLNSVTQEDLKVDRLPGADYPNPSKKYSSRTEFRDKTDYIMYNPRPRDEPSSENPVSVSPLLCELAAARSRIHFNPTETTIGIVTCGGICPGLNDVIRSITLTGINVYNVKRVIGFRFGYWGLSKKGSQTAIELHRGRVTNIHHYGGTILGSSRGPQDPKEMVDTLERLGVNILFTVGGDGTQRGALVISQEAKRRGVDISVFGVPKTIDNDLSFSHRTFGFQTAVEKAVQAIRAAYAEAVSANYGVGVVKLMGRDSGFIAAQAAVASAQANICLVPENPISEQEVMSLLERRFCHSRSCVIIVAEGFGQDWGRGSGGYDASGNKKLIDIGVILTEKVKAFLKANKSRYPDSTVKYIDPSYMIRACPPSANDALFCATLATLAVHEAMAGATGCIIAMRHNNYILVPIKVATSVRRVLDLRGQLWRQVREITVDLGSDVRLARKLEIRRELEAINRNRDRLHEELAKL
Summary of the method: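 Reaction: 0.1 M triethanolamine pH 8.0, 5 mM MgCl2, F6P 0.5 mM, ATP 0.1 mM, PFK 1.25 nM, 45 min RT. Read-out: ADP-Glo luminescence. Analysis: concentration-response fits, classed by r2 and efficacy.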

[2] = Validation screen for small molecules that induce genotoxicity in human embryonic kidney (HEK293T) cells expressing luciferase-tagged ELG1 (AID 493106); also: 0% is about no effect
Summary of the method: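 In this validation screen, increased ELG1-luciferase signal flags compounds causing genetic stress. HEK293T reporter cells are treated 16 hr (37 °C, 5% CO2), developed with ONE-Glo for 30 min at room temperature, and imaged on a CCD-based reader.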

[3] = Nrf2 qHTS screen for inhibitors: Validation (AID 493153; active = well fitted inhibition curve with a large enough effect in the main read-out, with a control signal flat, not every such curve was filed as active); conditions: Potency: luciferase luminescence; viability change: measured here: cytotoxicity max response
Summary of the method: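 In this counterscreened reporter format, each well gives two signals: CellTiter-Fluor fluorescence for cytotoxicity and ARE-luciferase luminescence for Nrf2 function. A549 ARE_Fluc cells in 5% FBS OPTI-MEM were exposed to compound titrations for 18-24 h.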

[4] = qHTS for Inhibitors of Cell Surface uPA Generation: Validation Assay (AID 493164);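 also: RAW 264.7 macrophage cells exposed to compound for 18 h; 0% is about no effect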
Summary of the method: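 Compounds are titrated over seven points (2.45 nM–38.3 uM final) onto pre-plated RAW 264.7 cells and incubated for 18 h. Retained intracellular ATP, measured with ATP-Lite, indicates blocked lethal factor entry.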

[5] = molecular target: Galactokinase (Homo sapiens) (UniProt P51570); assay: qHTS Validation Assay for Inhibitors of Human Galactokinase (GALK) (AID 493189); also: 0% is about no effect
Chain of Galactokinase (Homo sapiens) (P51570 whole entry, looked up): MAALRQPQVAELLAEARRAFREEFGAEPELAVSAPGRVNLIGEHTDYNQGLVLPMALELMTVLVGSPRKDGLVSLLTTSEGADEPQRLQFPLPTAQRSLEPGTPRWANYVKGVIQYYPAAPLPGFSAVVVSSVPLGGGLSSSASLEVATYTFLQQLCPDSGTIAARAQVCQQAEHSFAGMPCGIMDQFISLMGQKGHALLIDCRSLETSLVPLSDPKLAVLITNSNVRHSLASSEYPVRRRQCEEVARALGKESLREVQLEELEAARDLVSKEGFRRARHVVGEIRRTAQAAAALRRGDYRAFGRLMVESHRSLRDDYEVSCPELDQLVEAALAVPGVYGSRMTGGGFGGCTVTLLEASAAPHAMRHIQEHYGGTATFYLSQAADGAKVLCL
Summary of the method: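 5 nM GALK / 100 uM galactose / 35 uM ATP, 20 mM HEPES pH8.0, 5 mM MgCl2, 60 mM NaCl, 1 mM DTT, 0.01% BSA (final). RT 1 h; Kinase-Glo Plus luminescence.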

[6] = Validation screen for small molecules that induce DNA re-replication in SW480 colon adenocarcinoma cells (AID 504364); also: 0% is about no effect
Summary of the method: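 Hoechst-stained SW480 nuclei, imaged at 405 nm excitation after 48 hr compound exposure, were counted for elevated DNA content as the re-replication signal.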

[7] = molecular target: Peptidyl-prolyl cis-trans isomerase NIMA-interacting 1 (Homo sapiens) (UniProt Q13526); assay: qHTS Validation Assay to Find Inhibitors of Pin1 (AID 504536; active = well fitted inhibition curve with a large enough effect in the polarisation, with a control signal flat, not every such curve was filed as active; the % refers to the polarisation;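 also: 0% = full Pin1 enzyme wells and -100% = no-enzyme wells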)
Chain of Peptidyl-prolyl cis-trans isomerase NIMA-interacting 1 (Homo sapiens) (Q13526 whole entry, looked up): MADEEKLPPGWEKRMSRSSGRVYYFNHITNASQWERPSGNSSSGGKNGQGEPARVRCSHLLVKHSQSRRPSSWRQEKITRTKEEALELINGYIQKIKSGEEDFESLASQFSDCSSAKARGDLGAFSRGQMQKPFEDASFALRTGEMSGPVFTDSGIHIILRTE
Summary of the method: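 Fluorescence polarization competition: compounds (titration) displace HiFluor-488-labeled Pin1-1b peptide from Pin1 (0.3 uM final) in pH 7.5 HEPES buffer with DTT, 10 min at room temperature; %Activity normalized to no-enzyme wells, curves fitted.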

[8] = molecular target: Phosphoglycerate kinase, glycosomal (Trypanosoma brucei brucei) (UniProt P07378); assay: qHTS Validation Assay to Find Inhibitors of Phosphoglycerate Kinase (AID 504547);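 also: control wells lack PGK and mark full inhibition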
Chain of Phosphoglycerate kinase, glycosomal (Trypanosoma brucei brucei) (P07378 whole entry, looked up): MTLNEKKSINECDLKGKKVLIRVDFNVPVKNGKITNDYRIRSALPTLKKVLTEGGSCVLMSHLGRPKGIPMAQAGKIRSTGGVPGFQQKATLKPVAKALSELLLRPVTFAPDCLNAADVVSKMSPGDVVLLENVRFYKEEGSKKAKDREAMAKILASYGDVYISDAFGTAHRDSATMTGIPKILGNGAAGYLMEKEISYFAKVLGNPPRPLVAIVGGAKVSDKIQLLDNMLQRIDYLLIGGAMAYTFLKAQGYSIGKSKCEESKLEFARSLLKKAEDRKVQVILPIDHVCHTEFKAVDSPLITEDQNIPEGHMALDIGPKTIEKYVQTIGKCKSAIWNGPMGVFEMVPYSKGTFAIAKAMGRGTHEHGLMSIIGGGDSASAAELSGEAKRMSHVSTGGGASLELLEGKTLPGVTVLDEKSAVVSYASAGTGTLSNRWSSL
Summary of the method: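 In TEA buffer (100mM, pH 7.6) containing 5mM MgCl2 and 0.01% Tween-20, the GAPDH-coupled PGK reaction proceeded for 60 minutes at room temperature before a single luminescence reading using Kinase-Glo Plus.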

[9] = molecular target: phosphoglycerate mutase (Leishmania major) (UniProt Q4Q090); assay: qHTS Validation Assay to Find Inhibitors of Phosphoglycerate Mutase (AID 504548);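 also: end-point luminescence from Kinase-GloPlus after the PGAM reaction; series mostly up to about 58 µM; % is scaled to controls: 0 for no effect and ±100 for the full control effect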
Chain of phosphoglycerate mutase (Leishmania major) (Q4Q090 1-553): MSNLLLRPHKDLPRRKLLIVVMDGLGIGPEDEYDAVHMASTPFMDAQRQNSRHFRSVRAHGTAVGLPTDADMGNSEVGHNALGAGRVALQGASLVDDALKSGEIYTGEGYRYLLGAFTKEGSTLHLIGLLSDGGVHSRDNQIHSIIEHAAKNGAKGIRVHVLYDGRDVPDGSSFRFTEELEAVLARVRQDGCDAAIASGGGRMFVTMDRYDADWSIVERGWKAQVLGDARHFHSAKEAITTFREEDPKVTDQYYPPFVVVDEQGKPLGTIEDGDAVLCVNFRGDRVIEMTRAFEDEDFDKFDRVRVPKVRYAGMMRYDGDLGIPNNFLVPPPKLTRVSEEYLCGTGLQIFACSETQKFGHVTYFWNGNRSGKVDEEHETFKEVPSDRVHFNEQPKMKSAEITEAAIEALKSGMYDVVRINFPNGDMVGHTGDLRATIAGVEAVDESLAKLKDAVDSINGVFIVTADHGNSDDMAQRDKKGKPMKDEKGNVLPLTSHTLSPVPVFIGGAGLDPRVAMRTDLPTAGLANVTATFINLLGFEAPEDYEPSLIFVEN
Summary of the method: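 L. major PGAM (1.25nM final) was added to substrate buffer and pinned compound, incubated 45 minutes at room temperature, then Kinase-GloPlus added; luminescence read after 10 minutes. Buffer: 100 mM TEA pH 7.6, 5 mM MgCl2, 0.01% Tween-20.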

[10] = molecular target: Ubiquitin carboxyl-terminal hydrolase 1 (Homo sapiens) (UniProt O94782); assay: Inhibitors of USP1/UAF1: Pilot qHTS (AID 504865); also: nearly all actives have a fitted effect of over 35% in size; also: potency is read from the fitted curve at half-maximal effect
Chain of Ubiquitin carboxyl-terminal hydrolase 1 (Homo sapiens) (O94782 whole entry, looked up): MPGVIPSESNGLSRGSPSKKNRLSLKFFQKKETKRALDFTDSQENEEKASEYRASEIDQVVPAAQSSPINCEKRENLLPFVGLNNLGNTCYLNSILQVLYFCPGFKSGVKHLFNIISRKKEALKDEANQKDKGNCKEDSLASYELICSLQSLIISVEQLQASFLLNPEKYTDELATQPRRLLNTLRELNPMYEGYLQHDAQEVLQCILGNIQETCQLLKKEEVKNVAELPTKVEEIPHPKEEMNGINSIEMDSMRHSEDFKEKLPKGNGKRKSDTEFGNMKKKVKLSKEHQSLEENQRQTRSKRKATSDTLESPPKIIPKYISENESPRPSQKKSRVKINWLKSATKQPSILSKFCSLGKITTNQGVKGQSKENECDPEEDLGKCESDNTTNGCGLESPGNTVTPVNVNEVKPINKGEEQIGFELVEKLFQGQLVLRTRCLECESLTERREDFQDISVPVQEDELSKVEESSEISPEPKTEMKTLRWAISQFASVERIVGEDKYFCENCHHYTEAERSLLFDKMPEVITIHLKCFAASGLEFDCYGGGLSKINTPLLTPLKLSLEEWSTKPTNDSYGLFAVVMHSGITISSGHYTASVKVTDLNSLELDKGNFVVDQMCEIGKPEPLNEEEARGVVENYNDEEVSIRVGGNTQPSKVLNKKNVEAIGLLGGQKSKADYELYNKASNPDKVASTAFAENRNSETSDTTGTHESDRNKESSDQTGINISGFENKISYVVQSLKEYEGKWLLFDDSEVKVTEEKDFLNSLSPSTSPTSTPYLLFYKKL
Summary of the method: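 In 50mM HEPES pH 7.8 containing 0.5mM EDTA, 1mM TCEP, 0.1 mg/ml BSA and 0.01% Tween-20, 1nM USP1/UAF1 is exposed to compound for 15 min, then Ub-Rho (150nM final) is added and fluorescence is read over time.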

[11] = qHTS for Inhibitors of ATXN expression: Validation of Cytotoxic Assay (AID 588349); also: potency is read from the fitted curve at half-maximal effect
Summary of the method: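 Toxicity of test compounds toward HEK293 cells is scored from cellular ATP content measured by CellTiter Glo. Cells receive titrated doses and incubate 72 hr at 37 degrees C beforehand.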

[12] = qHTS for Inhibitors of ATXN expression: Validation (AID 588378); also: nearly all actives have a fitted effect of over 75% in size; also: potency is read from the fitted curve at half-maximal effect
Summary of the method: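 Compounds were pinned onto attached HEK293 cells carrying an ATXN2-firefly luciferase construct and incubated 24 hrs at 37 degrees C. Each well then received a fluorescent viability reagent followed by luciferase substrate for end-point luminescence.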

[13] = molecular target: ATPase family AAA domain-containing protein 5 (Homo sapiens) (UniProt Q96QE3); assay: Validation screen for small molecules that inhibit ELG1-dependent DNA repair in human embryonic kidney (HEK293T) cells expressing luciferase-tagged ELG1 (AID 493107); also: nearly all actives have a fitted effect of over 70% in size; also: potency is read from the fitted curve at half-maximal effect
Summary of the method: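 Compounds reducing 5-fluorouridine-driven ELG1-luciferase signal in HEK293T cells were scored; exposure lasted 16 hr at 37 °C with luminescence detected via ONE-Glo.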

[14] = molecular target: Estrogen receptor (Homo sapiens) (UniProt P03372); assay: qHTS assay for small molecule antagonists of estrogen receptor alpha signaling (AID 588513; active = well fitted curve in the direction sought with a large enough effect in the signal ratio, with a control signal flat, not every such curve was filed as active; the % refers to the signal ratio; also: % is scaled to controls: 0 for no effect and ±100 for the full control effect)
Chain of Estrogen receptor (Homo sapiens) (P03372 whole entry, looked up): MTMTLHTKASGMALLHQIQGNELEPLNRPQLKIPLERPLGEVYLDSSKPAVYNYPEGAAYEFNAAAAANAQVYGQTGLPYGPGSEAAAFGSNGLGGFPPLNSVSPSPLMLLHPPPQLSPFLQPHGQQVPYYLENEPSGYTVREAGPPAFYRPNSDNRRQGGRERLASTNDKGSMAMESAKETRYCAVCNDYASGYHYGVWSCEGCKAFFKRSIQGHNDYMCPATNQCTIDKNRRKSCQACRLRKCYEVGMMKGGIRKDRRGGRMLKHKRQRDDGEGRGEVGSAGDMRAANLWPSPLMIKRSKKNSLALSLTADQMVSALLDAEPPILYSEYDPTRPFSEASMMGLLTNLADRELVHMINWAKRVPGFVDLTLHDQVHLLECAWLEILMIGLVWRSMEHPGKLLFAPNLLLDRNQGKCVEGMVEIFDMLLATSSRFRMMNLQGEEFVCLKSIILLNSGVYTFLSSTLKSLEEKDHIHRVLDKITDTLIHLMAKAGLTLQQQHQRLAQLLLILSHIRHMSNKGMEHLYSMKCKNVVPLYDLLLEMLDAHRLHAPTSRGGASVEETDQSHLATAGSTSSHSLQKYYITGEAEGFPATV
Summary of the method: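 Fluorescence from CCF4 substrate after 2 h at room temperature gave reporter activity; cells had been exposed to compound and 0.5nM 17-beta-estradiol for 18 h at 37 C. Hill-equation fitting yielded IC50 and maximal response.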

[15] = molecular target: Estrogen receptor (Homo sapiens) (UniProt P03372); assay: qHTS assay for small molecule agonists of estrogen receptor alpha signaling (AID 588514; calls by dose curve;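 also: 0% = vehicle only and 100% = reference agonist; nearly all actives have a fitted effect of over 70% in size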)
Summary of the method: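 Fluorescence from CCF4 cleavage reports ER-alpha-driven beta-lactamase expression in HEK 293 cells treated 18 hrs at 37 C. Data normalized to 17-beta-estradiol (20 nM) and DMSO, fitted to Hill equation.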

[16] = molecular target: Bile acid receptor (Homo sapiens) (UniProt Q96RI1); assay: qHTS assay for small molecule antagonists of farnesoid X receptor signaling (AID 588526; calls by dose curve; also: % is scaled to controls: 0 for no effect and ±100 for the full control effect)
Chain of Bile acid receptor (Homo sapiens) (Q96RI1 whole entry, looked up): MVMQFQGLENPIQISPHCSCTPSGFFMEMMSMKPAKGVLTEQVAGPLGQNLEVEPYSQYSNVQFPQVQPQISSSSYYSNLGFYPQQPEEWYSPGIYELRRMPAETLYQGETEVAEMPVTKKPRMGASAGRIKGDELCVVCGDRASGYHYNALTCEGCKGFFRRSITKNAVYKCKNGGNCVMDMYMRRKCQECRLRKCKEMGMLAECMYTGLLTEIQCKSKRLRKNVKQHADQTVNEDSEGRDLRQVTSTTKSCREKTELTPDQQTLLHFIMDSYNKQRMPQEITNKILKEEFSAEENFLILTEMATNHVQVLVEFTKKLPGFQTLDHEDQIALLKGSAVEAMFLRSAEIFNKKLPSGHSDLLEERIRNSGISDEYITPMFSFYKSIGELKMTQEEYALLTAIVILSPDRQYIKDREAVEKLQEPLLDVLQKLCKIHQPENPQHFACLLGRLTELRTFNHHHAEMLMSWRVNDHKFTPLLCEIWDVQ
Summary of the method: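 Concentration-response titrations were fitted to the Hill equation for half-maximal inhibition and maximal response, with data normalised to 50 uM chenodeoxycholic acid and DMSO control wells. Cells: FXR-UAS-bla HEK293T, dialyzed FBS.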

[17] = molecular target: Glucocorticoid receptor (Homo sapiens) (UniProt P04150); assay: qHTS assay for small molecule agonists of glucocorticoid receptor signaling (AID 588532; active = well fitted curve in the direction sought with a large enough effect in the signal ratio, with a control signal flat; the % refers to the signal ratio;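 also: 100% = dexamethasone at 0.1 µM and 0% = DMSO only wells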); conditions: HeLa MMTV-bla, beta-lactamase ratio, agonist, 18 h; activation: stronger effect = higher value, percent of dexamethasone control, DMSO zero
Summary of the method: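 Stimulation of a glucocorticoid response element-driven beta-lactamase gene was measured in HeLa cells. Responses were scaled between DMSO basal and 0.1 uM dexamethasone, then fitted for half-maximal stimulation.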

[18] = molecular target: Thyrotropin-releasing hormone receptor (Homo sapiens) (UniProt P34981); assay: qHTS for Small Molecule Agonists and Allosteric Enhancers of Human TRH Receptor: Validation Screen for Agonists (AID 493127;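 active = calcium activation more than 3 SD above the typical response in the agonist read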;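 also: intracellular calcium rise by fluo-8 fluorescence before TRH EC20 addition; 0% is about no effect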); conditions: TRH receptor agonist cell assay; at 2 µM; stronger effect = higher value
Chain of Thyrotropin-releasing hormone receptor (Homo sapiens) (P34981 whole entry, looked up): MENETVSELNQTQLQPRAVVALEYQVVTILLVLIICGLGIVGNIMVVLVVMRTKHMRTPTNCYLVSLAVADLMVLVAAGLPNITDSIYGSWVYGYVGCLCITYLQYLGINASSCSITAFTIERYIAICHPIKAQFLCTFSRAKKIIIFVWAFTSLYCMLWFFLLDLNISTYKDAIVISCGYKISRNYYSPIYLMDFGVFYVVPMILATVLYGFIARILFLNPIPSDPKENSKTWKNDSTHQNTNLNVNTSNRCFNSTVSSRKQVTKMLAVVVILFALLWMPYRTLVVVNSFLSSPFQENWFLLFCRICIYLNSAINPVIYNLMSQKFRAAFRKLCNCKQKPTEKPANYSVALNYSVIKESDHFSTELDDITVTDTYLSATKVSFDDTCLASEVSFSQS
Summary of the method: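 Kinetic fluorescence assay of agonist-induced calcium release: overnight-plated TRHR cells, room-temperature fluo-8 loading, baseline then compound addition with per-second reads.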

CN(C)CCN(Cc1cccs1)c1ccccn1
inactive: outcome [1] | Potency [2] | Potency [3] | outcome [4] | outcome [5] | outcome [6] | outcome [7] | outcome [8] | outcome [9] | Potency [10] | Potency [11] | Potency [12]
-0.0804%: viability change [3]

CC(C)(Oc1ccc(CCNC(=O)c2ccc(Cl)cc2)cc1)C(=O)O
5.14%: viability change [3]
inactive: outcome [1] | Potency [2] | Potency [13] | Potency [3] | outcome [4] | outcome [7] | outcome [8] | outcome [9] | Potency [10] | Potency [11] | Potency [12] | outcome [14] | Potency [15] | outcome [16] | activation [17] -5.13%

CC(C)NNC(=O)c1ccncc1
1.54%: viability change [3]
inactive: outcome [1] | Potency [2] | Potency [3] | outcome [4] | outcome [5] | outcome [6] | outcome [7] | outcome [8] | outcome [9] | Potency [10] | Potency [11] | Potency [12]

CCN(CC)CCNC(=O)c1cc(S(C)(=O)=O)ccc1OC
inactive: outcome [1] | Potency [2] | Potency [13] | activation [18] 0.0625% | Potency [3] | outcome [4] | outcome [5] | outcome [6] | outcome [7] | outcome [8] | outcome [9] | Potency [10] | Potency [11] | Potency [12]
10.1%: viability change [3]

NC(N)=N/N=C/c1c(Cl)cccc1Cl
6.68%: viability change [3]
inactive: outcome [1] | Potency [2] | Potency [13] | activation [18] -6.19% | Potency [3] | outcome [4] | outcome [5] | outcome [6] | outcome [7] | outcome [9] | Potency [10]

Cc1ccc(/C(=C\CN2CCCC2)c2ccccn2)cc1
inactive: outcome [1] | Potency [2] | Potency [13] | Potency [3] | outcome [4] | outcome [5] | outcome [6] | outcome [7] | outcome [8] | outcome [9] | Potency [10] | Potency [11] | Potency [12]
2.7%: viability change [3]

CCN(CC)CCCN(c1ccccc1)C1Cc2ccccc2C1
-6.42%: viability change [3]
inactive: outcome [1] | Potency [2] | Potency [13] | Potency [3] | outcome [4] | outcome [7] | outcome [9] | Potency [10]

CC(N=C(NC#N)Nc1ccncc1)C(C)(C)C (stereo not drawn)
inactive: outcome [1] | Potency [2] | Potency [13] | activation [18] 0.125% | Potency [3] | outcome [4] | outcome [6] | outcome [7] | Potency [10] | Potency [11] | Potency [12]
-0.502%: viability change [3]

O=C(CCNNC(=O)c1ccncc1)NCc1ccccc1
inactive: outcome [1] | Potency [2] | Potency [13] | activation [18] 0.188% | Potency [3] | outcome [4] | outcome [5] | outcome [6] | outcome [7] | outcome [9] | Potency [10] | Potency [11] | Potency [12]
-3.76%: viability change [3]

O=c1[nH]c(=O)n([C@H]2C[C@H](O)[C@@H](CO)O2)cc1Br
1.73%: viability change [3]
inactive: outcome [1] | Potency [13] | activation [18] 1% | Potency [3] | outcome [4] | outcome [5] | outcome [6] | outcome [7] | outcome [8] | outcome [9] | Potency [10] | Potency [11] | Potency [12] | outcome [14] | Potency [15] | outcome [16]

c1cc(CN2CCCCC2)cc(OCCCNc2nc3ccccc3s2)c1
-17%: viability change [3]
inactive: outcome [1] | Potency [2] | Potency [13] | Potency [3] | outcome [4] | outcome [5] | outcome [7] | outcome [8] | outcome [9] | Potency [10]

COCC(=O)O[C@]1(CCN(C)CCCc2nc3ccccc3[nH]2)CCc2cc(F)ccc2[C@@H]1C(C)C
active: Potency [13] 18.3 µM | Potency [11] 28.2 µM | Potency [12] 15.8 µM
inactive: outcome [1] | Potency [2] | activation [18] 7.31% | outcome [4] | outcome [5] | outcome [6] | outcome [7] | outcome [8] | outcome [9] | Potency [10]

C[C@H](CS)C(=O)N1CCC[C@H]1C(=O)O
inactive: outcome [1] | Potency [2] | Potency [13] | activation [18] -0.375% | Potency [3] | outcome [4] | outcome [6] | outcome [7] | outcome [8] | outcome [9] | Potency [11] | Potency [12]
0.828%: viability change [3]

CC(C)(C)c1ccc(C(=O)CCCN2CCC(OC(c3ccccc3)c3ccccc3)CC2)cc1
-5.59%: viability change [3]
inactive: outcome [1] | Potency [2] | Potency [3] | outcome [4] | outcome [7] | outcome [8] | outcome [9] | Potency [11] | Potency [12]

NC/C=C/C(=O)O
inactive: outcome [1] | Potency [2] | Potency [13] | activation [18] 0.688% | Potency [3] | outcome [4] | outcome [5] | outcome [6] | outcome [7] | outcome [9] | Potency [10] | Potency [11] | Potency [12]
-0.253%: viability change [3]

Cc1cc(C)c(/C=C2\C(=O)Nc3ccccc32)[nH]1
active: Potency [10] 7.52 µM
inactive: outcome [1] | Potency [2] | activation [18] 0.562% | outcome [4] | outcome [5] | outcome [6] | outcome [8] | outcome [9] | Potency [12]

OCCN1CCN(CCCN2c3ccccc3C=Cc3ccccc32)CC1
4.92%: viability change [3]
inactive: outcome [1] | Potency [2] | Potency [13] | Potency [3] | outcome [4] | outcome [5] | outcome [6] | outcome [7] | outcome [8] | outcome [9] | Potency [10]

CCOC(=O)c1cnc2c(cnn2CC)c1NN=C(C)C
inactive: outcome [1] | Potency [2] | Potency [13] | activation [18] -4.75% | Potency [3] | outcome [4] | outcome [5] | outcome [6] | outcome [7] | outcome [8] | outcome [9] | Potency [10] | Potency [11] | Potency [12]
-1.57%: viability change [3]

C[N+](C)(C)CCOC(=O)CCC(=O)OCC[N+](C)(C)C
inactive: outcome [1] | Potency [2] | Potency [13] | activation [18] 0.188% | Potency [3] | outcome [4] | outcome [5] | outcome [6] | outcome [7] | outcome [8] | outcome [9] | Potency [10] | Potency [11] | Potency [12]
0.0745%: viability change [3]
